In article PMC9426499:

These sequences were tested against ParRC(pCW3) (Clostridium perfringens plasmid pCW3, UniProt Q1PLJ8 1-87) (assay: SPR; high values mean tight binding). Details: protein: recombinant; tags: C-terminal His6; chain copies: 4; label: 3' 20-nt overhang of comp strand annealed to immobilized 5'-biotin ReDCaT linker; dsDNA, one strand shown.

Sequence	binding signal [RU]
CATAAACATCACAATTTTACGTAATTTAGA	348
TTTTGCAAGTAAAAAACATCACAATTTTAC	217
ACAATTTTACGTAATTTAGATTTTGCAAGT	48.4
ATTTTACGGAAAATGCTTGATTTAGATTGA	9.2
AAAATGAAAAAAACATCACAATTTTACGGA	250
AAAAAACATCACAATTTTACATAATAGAAA	311
AATTAAAAACATCACAATTTTACGTAATGA	256
GTAATTTAGATTTTGCAAGTAAAAAACATC	42.6
AATTTTACATAATAGAAAGGATTGATAAAA	3.1
AAACATCACAATTTTACGGAAAATGCTTGA	282
ACAATTTTACATAATAGAAAGGATTGATAA	4.3
ATCACAATTTTACGTAATGACAGTTTGTTG	54.7
AATATAAAAACATAAACATCACAATTTTAC	155
